# Values joined by “and” are separate entries in the source; they are usually repeats but may differ in a detail not shown here. Equal values may be shown once. Unmarked numbers belong to inactive results. Inconclusive results are not listed. Active and inactive are the calls of the source. Unless noted, calls follow the shape of the dose curve; as a rule, active = well fitted curve in the direction sought with a large enough effect; inconclusive = small, poorly fitted or top-dose-only effect, or another doubt; inactive = no such curve, though single readings can be large; an effect the other way counts as inactive or inconclusive.
# Assays:
# [1] = qHTS assay for environmental chemicals that activate the Aryl hydrocarbon Receptor (AhR) signaling pathway (AID 651777); settings: 1A2-DRE human hepatoma cells, luciferase, 24 h; activation: active compounds read high; also: nearly all actives have a fitted effect of over 15% in size; also: potency is read from the fitted curve at half-maximal effect; as to activation: % of control where 0% means no effect
# Procedure, shortened: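 Following a 24 hr incubation with test chemicals at 37 C and 5% CO2, 1A2-DRE human hepatoma cells received One-Glo reagent; after 30 min at room temperature, luciferase output reflected CYP1A2 induction via AhR.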
# [2] = target: Peroxisome proliferator-activated receptor alpha (Homo sapiens) (UniProt Q07869); assay: qHTS assay for small molecule agonists of the peroxisome proliferator-activated receptor alpha (PPARalpha) signaling pathway (AID 651778); settings: PathHunter PPARalpha complementation, chemiluminescence, 6 h; max response: active compounds read high; also: % of control where 0% means no effect
# Procedure, shortened: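 Cells plated at 2,000/well and held overnight at 37 C, 5% CO2, then compound added by pin tool for 6 hr; after PathHunter detection reagent and 60 min at room temperature, chemiluminescence from enzyme complementation was read.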
# [3] = qHTS assay for small molecule agonists of the antioxidant response element (ARE) signaling pathway measured by Nrf2-dependant transcriptional activity (AID 720636; active = well fitted curve in the direction sought with a large enough effect in the repeat runs; an effect the other way counts as inactive or inconclusive; also: potency is read from the fitted curve at half-maximal effect;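 as to activation: HepG2 cells with an ARE-driven luciferase reporter; % of control where 0% means no effect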)
# Procedure, shortened: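 ONE-Glo luminescence, read 30 min after reagent addition at room temperature, reflected ARE reporter activity in HepG2 cells that had been incubated with compound for 16 hr at 37 C in 1% dialyzed FBS.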
# [4] = qHTS assay for small molecule agonists of the antioxidant response element (ARE) signaling pathway measured by Nrf2-dependant transcriptional activity - cell viability counter screen (AID 720653; active = well fitted curve in the direction sought with a large enough effect in the repeat runs; an effect the other way counts as inactive or inconclusive; also: % is scaled to controls: 0 for no effect and ±100 for the full control effect); settings: ARE-bla HepG2 viability, CellTiter-Glo ATP luminescence, 16 h; active compounds read low
# Procedure, shortened: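 ARE-bla HepG2 cells (2,000/well) rested 5 hrs at 37C/5% CO2, then exposed to compounds in DMSO for 16 hrs. Viability was read in the same wells as intracellular ATP by luminescence, 30 min at room temperature after reagent addition.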
# [5] = qHTS Assay for Identifying Gametocytocidal Compounds (AID 743244); also: potency is read from the fitted curve at half-maximal effect;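 as to max response: % is scaled to controls: 0 for no effect and ±100 for the full control effect; actives lower the fluorescent signal which means gametocytes are killed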; settings: P. falciparum 3D7 stage III-V gametocytes, alamarBlue, 72 h; max response: active compounds read low
# Procedure, shortened: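 A resazurin-based viability read-out was applied to mature P. falciparum gametocytes: 72 h compound treatment, then 24 h dye incubation, with falling fluorescence signalling gametocytocidal effect.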
# [6] = qHTS assay for cell viability of HEK293 cells (AID 743288); settings: ATP luminescence (CellTiter-Glo), 18 h; max response: active compounds read low; also: nearly all actives have a fitted effect of over 50% in size; also: potency is read from the fitted curve at half-maximal effect; as to max response: % is scaled to controls: 0 for no effect and ±100 for the full control effect
# Procedure, shortened: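 Readout is luciferase-coupled ATP content (CellTiter-Glo luminescence, 30 min room temperature) as a measure of metabolically competent cells. Parental HEK293 cells were plated 5 h or more before compound addition, then treated 18 h at 37 C.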
# [7] = qHTS assay for cell viability of the p53RE-bla HCT-116 cell line (AID 743292); also: % is scaled to controls: 0 for no effect and ±100 for the full control effect; nearly all actives have a fitted effect of over 55% in size
# Procedure, shortened: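 After plating at 4,000 cells per well and a 5 h rest at 37 C, HCT-116 cells carrying p53RE-bla received test chemicals in DMSO. Sixteen hours later at 37 C, CellTiter-Glo was added and luminescence recorded following 30 min at room temperature.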
# [8] = target: Arylsulfatase A (Homo sapiens) (UniProt P15289); assay: qHTS screen for enhancers of Arylsulfatase A (ASA1): LOPAC Validation Assay (AID 720538); also: potency is read from the fitted curve at half-maximal effect
# Procedure, shortened: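 Enhancer assay in patient-derived MLD fibroblasts carrying ASA-I179S: 48 h compound exposure at 37 C, then 14 h room-temperature pNCS turnover (0.5 mM final) in lysis buffer. Read by fluorescence at 525/598 nm after NaOH stop.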
# [9] = target: T1, Hexokinase-4 (Homo sapiens) + Glucokinase regulatory protein (Homo sapiens) (UniProt P35557+Q14397); assay: qHTS assay for inhibitors of recombinant human GCK-GKRP interaction: Diaphorase-coupled assay (AID 743205)
# Procedure, shortened: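 A kinetic fluorescence read (Ex 525/Em 590 nm, every minute for 30 minutes) tracked resorufin from a G6PDH-diaphorase coupled GCK reaction. It contained 10 nM GST-GCK, 10 nM FLAG-GKRP, 5 mM glucose, 0.4 mM ATP in Hepes pH 7.6. Normalized to with/without-enzyme DMSO controls.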
# [10] = target: Nuclear receptor ROR-gamma (Homo sapiens) (UniProt P51449); assay: qHTS assay for small molecule antagonists of the retinoid-related orphan receptor gamma (ROR-gamma) signaling pathway (AID 651802); also: nearly all actives have a fitted effect of over 60% in size; also: potency is read from the fitted curve at half-maximal effect
# Procedure, shortened: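 Steps: cells dispensed; compound or DMSO transferred by pin tool; doxycycline added to induce the ROR response element-driven luciferase; plates held 16hr at 37C; ONE-Glo added and luminescence measured.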
# [11] = qHTS assay for small molecule antagonists of the retinoid-related orphan receptor gamma (ROR-gamma) signaling pathway - cell viability counter screen (AID 720652; active = well fitted curve in the direction sought with a large enough effect in the repeat runs; an effect the other way counts as inactive or inconclusive;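 also: compound exposure lasted 16 hr before ATP read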; also: potency is read from the fitted curve at half-maximal effect)
# Procedure, shortened: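 Steps: seed CHO cells bearing TET-inducible ROR and ROR response element-luciferase; rest 5 hr at 37 C; add compound, then doxycycline; incubate 16 hr; add CellTiter-Glo and read luminescence as ATP-based viability.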
# [12] = qHTS for compounds that reverse cellular toxicity of Amyloid beta (A-beta) peptide in yeast: LOPAC Validation Assay (AID 720559);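 also: plate controls were DMSO for no effect and equimolar ferric chloride plus clioquinol rescue for full effect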
# Procedure, shortened: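 Rescue of A-beta toxicity was scored as yeast growth by 600 nm absorbance after 48 hr at 30 C with compound. Normalization used DMSO (negative) and equimolar ferric chloride plus clioquinol (positive).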
# [13] = qHTS for Activators of Parkin Expression: LOPAC Validation Assay (NLuc Reporter) (AID 720572;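 also: 0% = DMSO and 100% = positive control compound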)
# Procedure, shortened: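 Cells harboring the Parkin-promoter coincidence reporter were treated for 24 h at seven concentrations. NLuc output was measured sequentially after the FLuc channel and scaled between DMSO and positive control values.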
# [14] = qHTS for Activators of Parkin Expression: LOPAC Validation Assay (FLuc Reporter) (AID 720573;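 also: 0% = DMSO and 100% = positive control compounds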)
# Procedure, shortened: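 FLuc signal from Parkin-promoter coincidence reporter neuronal cells, normalized to DMSO and positive control (100%). Cells (1,500/well) pre-incubated 24 h, then exposed to LOPAC compounds in 7-point dose response for 24 h at 37 C, 5% CO2.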
# [15] = target: T1, Hexokinase-4 (Homo sapiens) + Glucokinase regulatory protein (Homo sapiens); assay: qHTS assay for inhibitors of recombinant human GCK-GKRP interaction: ADP-Glo assay (AID 743206);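 also: plate controls were DMSO plus enzyme for no effect and no enzyme for full effect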
# Procedure, shortened: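 Pin-transferred compounds meet a 15 nM GST-GCK/15 nM FLAG-GKRP/2 uM S6P mix (dispense concentrations). ATP is then added to 0.4 mM final with 5 mM glucose, and the reaction runs 60 min at room temperature. ADP is quantified luminescently.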
# [16] = target: T1, Hexokinase-4 (Homo sapiens) + Glucokinase regulatory protein (Homo sapiens); assay: qHTS assay for inhibitors of recombinant human GCK-GKRP interaction: HTRF assay (AID 743207);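 also: 0% = DMSO with GCK present and -100% = DMSO wells lacking GCK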
# Procedure, shortened: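 After 60 min equilibration at room temperature with anti-FLAG XL665 and anti-GST antibodies, FRET ratio (665/615 nm, excitation 320 nm) was read. Proteins: GST-GCK and FLAG-GKRP, each 5 nM, plus 2 uM S6P, pH 7.1 buffer; GCK-free wells define minimum signal.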
# Chain of Peroxisome proliferator-activated receptor alpha (Homo sapiens) (Q07869 whole entry, looked up): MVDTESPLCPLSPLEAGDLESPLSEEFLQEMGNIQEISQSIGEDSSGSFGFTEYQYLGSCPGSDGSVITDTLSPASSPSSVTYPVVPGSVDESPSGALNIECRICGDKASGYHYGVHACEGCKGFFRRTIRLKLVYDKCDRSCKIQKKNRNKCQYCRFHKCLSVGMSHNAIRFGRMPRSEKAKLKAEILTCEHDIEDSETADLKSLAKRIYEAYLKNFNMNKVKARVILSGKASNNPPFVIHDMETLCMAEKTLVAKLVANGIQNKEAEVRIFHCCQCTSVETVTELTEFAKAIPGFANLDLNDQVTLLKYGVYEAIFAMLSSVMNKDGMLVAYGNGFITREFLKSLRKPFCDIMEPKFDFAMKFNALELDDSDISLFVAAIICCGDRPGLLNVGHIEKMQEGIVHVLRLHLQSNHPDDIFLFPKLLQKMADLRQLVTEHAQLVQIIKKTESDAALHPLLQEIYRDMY
# Chain of Arylsulfatase A (Homo sapiens) (P15289 whole entry, looked up): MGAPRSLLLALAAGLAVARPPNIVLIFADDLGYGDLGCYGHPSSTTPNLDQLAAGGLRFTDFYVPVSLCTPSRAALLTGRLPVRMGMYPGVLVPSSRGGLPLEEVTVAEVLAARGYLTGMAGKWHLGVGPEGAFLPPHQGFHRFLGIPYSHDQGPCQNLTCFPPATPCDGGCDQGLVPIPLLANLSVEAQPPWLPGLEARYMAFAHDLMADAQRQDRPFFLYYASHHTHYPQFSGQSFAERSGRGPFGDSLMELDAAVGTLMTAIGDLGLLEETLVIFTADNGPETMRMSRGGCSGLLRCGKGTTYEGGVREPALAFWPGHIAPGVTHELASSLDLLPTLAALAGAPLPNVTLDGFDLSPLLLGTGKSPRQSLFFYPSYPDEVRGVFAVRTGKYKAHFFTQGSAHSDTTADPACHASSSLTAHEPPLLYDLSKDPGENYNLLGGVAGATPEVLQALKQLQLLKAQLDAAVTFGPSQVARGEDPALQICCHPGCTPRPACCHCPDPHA
# T1 sequence (P35557 whole entry, looked up): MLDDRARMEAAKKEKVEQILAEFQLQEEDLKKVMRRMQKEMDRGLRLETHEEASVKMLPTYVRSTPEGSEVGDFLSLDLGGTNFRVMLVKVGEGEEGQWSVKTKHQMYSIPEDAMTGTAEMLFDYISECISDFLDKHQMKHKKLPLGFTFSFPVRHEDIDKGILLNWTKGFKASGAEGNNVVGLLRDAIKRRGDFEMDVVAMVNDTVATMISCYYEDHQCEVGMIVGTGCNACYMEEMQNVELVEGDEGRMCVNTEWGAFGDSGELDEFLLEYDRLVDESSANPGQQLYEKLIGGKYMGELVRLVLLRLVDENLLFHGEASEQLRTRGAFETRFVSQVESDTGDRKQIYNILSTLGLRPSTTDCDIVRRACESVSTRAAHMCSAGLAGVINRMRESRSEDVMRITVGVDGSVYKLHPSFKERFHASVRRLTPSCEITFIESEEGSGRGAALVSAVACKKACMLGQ
# T1 sequence (Q14397 whole entry, looked up): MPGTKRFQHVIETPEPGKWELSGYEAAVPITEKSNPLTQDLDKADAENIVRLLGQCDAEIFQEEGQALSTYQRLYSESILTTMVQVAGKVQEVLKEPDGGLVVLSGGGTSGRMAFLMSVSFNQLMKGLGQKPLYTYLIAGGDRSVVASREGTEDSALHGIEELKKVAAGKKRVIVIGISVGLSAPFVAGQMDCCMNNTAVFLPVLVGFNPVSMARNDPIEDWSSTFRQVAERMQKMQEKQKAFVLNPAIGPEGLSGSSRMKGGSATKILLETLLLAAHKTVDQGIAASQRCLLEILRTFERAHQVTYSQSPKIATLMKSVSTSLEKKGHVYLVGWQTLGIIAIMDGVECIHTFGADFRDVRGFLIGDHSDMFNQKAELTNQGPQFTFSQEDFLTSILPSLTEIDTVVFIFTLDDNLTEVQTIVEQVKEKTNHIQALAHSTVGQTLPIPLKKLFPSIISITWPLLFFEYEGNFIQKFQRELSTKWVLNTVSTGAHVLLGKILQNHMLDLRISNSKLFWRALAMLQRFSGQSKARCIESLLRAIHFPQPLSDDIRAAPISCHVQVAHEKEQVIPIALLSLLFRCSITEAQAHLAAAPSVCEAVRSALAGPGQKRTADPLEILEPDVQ
# Chain of Nuclear receptor ROR-gamma (Homo sapiens) (P51449 whole entry, looked up): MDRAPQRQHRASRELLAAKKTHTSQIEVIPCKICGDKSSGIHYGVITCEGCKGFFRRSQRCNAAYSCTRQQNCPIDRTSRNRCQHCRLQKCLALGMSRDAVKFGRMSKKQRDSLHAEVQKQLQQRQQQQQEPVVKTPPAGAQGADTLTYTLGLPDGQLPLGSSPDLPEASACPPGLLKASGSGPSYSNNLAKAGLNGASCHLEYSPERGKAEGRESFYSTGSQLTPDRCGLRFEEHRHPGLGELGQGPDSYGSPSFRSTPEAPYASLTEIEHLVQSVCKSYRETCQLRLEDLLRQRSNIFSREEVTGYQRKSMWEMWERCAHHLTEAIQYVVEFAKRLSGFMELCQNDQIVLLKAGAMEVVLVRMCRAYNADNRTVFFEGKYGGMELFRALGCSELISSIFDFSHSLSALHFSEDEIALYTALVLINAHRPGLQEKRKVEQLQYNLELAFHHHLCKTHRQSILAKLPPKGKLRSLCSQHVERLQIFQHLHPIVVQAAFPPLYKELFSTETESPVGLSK
smiles,measurement,setting,value
C[C@H]1C(=O)O[C@@H]2CCN3CC=C(COC(=O)[C@](C)(O)[C@]1(C)O)[C@H]23,activation,[1],-2.28%
same,max response,[2],0.361%
same,Potency,[3],inactive
same,max response,[4],-1.85%
same,max response,[5],14.3%
same,max response,[6],-3.57%
same,outcome,[7],inactive
CC(=O)[C@@]1(O)CC[C@H]2[C@@H]3CCC4=CC(=O)CC[C@]4(C)[C@H]3CC[C@@]21C,Potency,[8],inactive
C[N+](C)(C)CCCCCCCCCC[N+](C)(C)C,Potency,[8],2.69 µM (active)
same,max response,[5],-0.962%
COCC(=O)N(c1c(C)cccc1C)C(C)C(=O)OC (stereo not given),activation,[1],3.48%
same,max response,[2],-1.66%
same,Potency,[3],inactive
same,max response,[4],-4.71%
same,max response,[5],-6.72%
same,max response,[6],-7.89%
same,outcome,[7],inactive
CCOC(=O)Nc1ccc(NCc2ccc(F)cc2)nc1N,Potency,[8],inactive
same,outcome,[9],inactive
same,Potency,[5],3.55 µM (active)
CNC(=O)Oc1cccc2ccccc12,Potency,[1],39.8 µM (active) and 35.5 µM (active)
same,max response,[2],-0.498% and -1.3%
same,Potency,[10],inactive
same,Potency,[11],inactive
same,max response,[4],6.76% and -21.4%
same,Potency,[5],35.5 µM (active)
same,max response,[6],-4.95% and -11.8%
same,outcome,[7],inactive
C=CCOC(Cn1ccnc1)c1ccc(Cl)cc1Cl (stereo not given),activation,[1],11.9% and 13.2%
same,max response,[2],-1.42% and 0.577%
same,Potency,[3],inactive
same,max response,[4],-15.2% and -7.32%
same,max response,[6],-18.6% and -17%
same,outcome,[7],inactive
COC(=O)C1=CCCN(C)C1,Potency,[8],inactive
same,outcome,[12],inactive
same,Potency,[13],inactive
same,outcome,[14],inactive
same,outcome,[9],inactive
same,outcome,[15],inactive
same,outcome,[16],inactive
same,max response,[5],7.57% and 6.37%
COP(=O)(OC)C(O)C(Cl)(Cl)Cl (stereo not given),activation,[1],1.53%
same,max response,[2],-2.06%
same,max response,[4],-9.64%
same,max response,[6],-19.1%
same,outcome,[7],inactive
O=c1n(Cl)c(=O)n(Cl)c(=O)n1Cl,activation,[1],0.752%
same,max response,[2],-0.0703%
same,Potency,[3],inactive
same,max response,[4],-3.02%
same,max response,[5],-4.5%
same,max response,[6],2.76%
same,outcome,[7],inactive
CCNc1nc(Cl)nc(NCC)n1,activation,[1],-1.55%
same,max response,[2],-1.73%
same,Potency,[3],inactive
same,max response,[4],2.17%
same,max response,[5],2.85%
same,max response,[6],-8%
same,outcome,[7],inactive
NC(N)=NC(=O)c1nc(Cl)c(N)nc1N,Potency,[8],inactive
same,max response,[5],25%
NC(=O)CN1CCCC1=O,Potency,[8],inactive
same,outcome,[12],inactive
same,Potency,[13],inactive
same,outcome,[14],inactive
same,outcome,[9],inactive
same,outcome,[15],inactive
same,outcome,[16],inactive
same,max response,[5],0.359% and -8.59%
CN(C)C(=S)SSC(=S)N(C)C,activation,[1],8.11% and 11.6%
same,max response,[2],-9.79% and -7.98%
same,Potency,[10],5.31 µM (active)
same,Potency,[3],42.2 µM (active)
same,Potency,[11],33.5 µM (active)
same,max response,[4],-25.3%
same,Potency,[5],0.0662 µM (active)
same,Potency,[6],44.7 µM (active)
same,outcome,[7],inactive
Nc1c2ccccc2nc2ccccc12,Potency,[1],31.6 µM (active)
CNC(C)Cc1ccc2c(c1)OCO2 (stereo not given),max response,[5],-4.91%
Cc1ccc(N=CN(C)C=Nc2ccc(C)cc2C)c(C)c1,Potency,[3],inactive
same,max response,[4],-11.3%
same,max response,[5],9.43%
same,max response,[6],-16.1%
same,outcome,[7],inactive
NC(N)=N/N=C/c1c(Cl)cccc1Cl,Potency,[5],3.55 µM (active)
COc1ccc(OC)c(CC(C)N)c1 (stereo not given),max response,[5],-18.6%
CCC1(c2cnc[nH]2)Cc2ccccc2C1,max response,[5],-21.2%
COc1cc(C[C@@H](C)N)c(OC)cc1C,max response,[5],-6.71%
CC(Cc1ccccc1)NCc1ccccc1Cl (stereo not given),max response,[5],9%
CCOC(=O)NC(C)(C)Cc1ccc(Cl)cc1,max response,[5],-1.19%
C[C@H](N)[C@H](O)c1ccc(O)c(O)c1,max response,[5],-0.0676%
COc1ccc2c(C(=O)c3ccc(Cl)cc3)c(C)n(CC(=O)O)c2c1,max response,[5],36.2%
CC(C)C(Br)C(=O)NC(N)=O (stereo not given),max response,[5],6.08%
Nc1ccc(N)cc1,max response,[5],-1.22%
NC(=O)OCCCc1ccccc1,max response,[5],-5.39%
CN(C)CCc1c[nH]c2ccccc12,max response,[5],16.8%
CC(C)NCC(O)c1ccc(N)c(C#N)c1 (stereo not given),max response,[5],9.7%
CCN(CC)C(C)C(=O)c1ccccc1 (stereo not given),max response,[5],2.91%
CNC(=O)Oc1ccc2c(c1)[C@]1(C)CCN(C)[C@@H]1N2C,outcome,[9],inactive
same,Potency,[5],11.2 µM (active) and 3.55 µM (active)
CCCN(CCC)CCc1c[nH]c2ccccc12,max response,[5],-3.32%
CC1=C2[C@H]3OC(=O)[C@@H](C)[C@@H]3CC[C@@]2(C)C=CC1=O,max response,[5],4.47%
O=C(O)c1ccccc1Nc1cc(Cl)ccc1C(=O)O,max response,[5],32.7%
CCC1(CC)C(=O)NC(=O)NC1=O,max response,[5],-6.5%
NC1(c2ccccc2)CCCCC1,max response,[5],3.42%
O=C(Nc1ccc(Cl)cc1)Nc1ccc(Cl)c(Cl)c1,Potency,[5],15.8 µM (active) and 29.6 µM (active)
COc1ccc2[nH]cc(CCN(C(C)C)C(C)C)c2c1,max response,[5],-5.46%
